Source: PubChem BioAssay (several laboratories)
An excerpt weighted towards active compounds, which were near 32% of everything screened.
PostGolgi yeast: phenotypic screen on post-Golgi transport, primary screen; post-Golgi transport phenotypic cell assay; inhibition, % at 10 µM; 98,000 compounds, 0.9% hits;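 note: yeast cells grown in 1536-well plates; yeast grown about 18 h at 30C before absorbance read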
CYP2C19 act: human CYP2C19 activators, primary screen, biochemical, luminescence | Cytochrome P450 2C19 (Homo sapiens), P33261 | recombinant CYP2C19, luciferin-H EGE luminescence; hits give high values; 0 = fully inhibited enzyme, 1 = untreated enzyme | activation factor at 5 µM | 96,000 tested, under 10 active | AID 1025, 2008;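 active = activation factor of at least 2 at 5 µM in the primary screen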;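 note: 0 = wells with 2.5 mM tranylcypromine and 1 = vehicle-only wells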
Target sequence (P33261 whole entry, looked up): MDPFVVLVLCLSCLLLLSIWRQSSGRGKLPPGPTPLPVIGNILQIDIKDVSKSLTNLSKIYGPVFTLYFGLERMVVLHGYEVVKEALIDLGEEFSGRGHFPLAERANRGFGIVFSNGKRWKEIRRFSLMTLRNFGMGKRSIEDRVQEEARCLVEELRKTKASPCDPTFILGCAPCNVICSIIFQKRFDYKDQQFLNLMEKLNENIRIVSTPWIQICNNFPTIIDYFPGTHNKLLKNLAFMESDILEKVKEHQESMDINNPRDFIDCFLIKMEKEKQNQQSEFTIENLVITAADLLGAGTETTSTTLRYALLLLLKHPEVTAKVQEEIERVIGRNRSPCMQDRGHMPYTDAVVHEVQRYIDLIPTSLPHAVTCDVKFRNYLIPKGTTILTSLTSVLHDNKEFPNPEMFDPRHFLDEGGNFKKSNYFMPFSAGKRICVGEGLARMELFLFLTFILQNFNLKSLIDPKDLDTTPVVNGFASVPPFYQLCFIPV
CYP2C9 activ: human CYP2C9 activators, primary screen, biochemical, luminescence; recombinant CYP2C9, luciferin-H conversion; hits give high values; factor 1 = untreated enzyme, 0 = blocked; activation factor at 5 µM; 96,000 compounds, 1.4% hits; AID 1024, 2008;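 active = activation factor of 2 or more for CYP2C9 at a 5 µM dose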;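 note: 0 = sulfaphenazole-blocked wells and 1 = vehicle-only wells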
CYP2C9 inhib: blockers of cytochrome P450 2C9 activity – biochemical, luminescence, ADME assay, primary screen | P11712 | CYP2C9 Supersomes, luciferin-H conversion | inhibition, % at 5 µM | 96,000 compounds, 20% hits;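 active = blocking of liver enzyme CYP2C9 beyond about 50% at 5 µM, limit read from the data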
CYP2C19 inhib: blockers of cytochrome P450 2C19 activity – biochemical, luminescence, ADME assay, primary screen; P33261; AID 778, 2007; inhibition, % at 5 µM; 96,000 compounds, 21% hits; CYP2C19 Supersomes, luciferin-H EGE luminescence, 30 min;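 active = CYP2C19 inhibition above a set limit at 5 µM in the primary screen, cut at about 50% in these data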;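 note: plate controls were negative control wells for no effect and 2.5 mM tranylcypromine positive control for full effect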
PostGolgi ctrl: growth inhibition of yeast control strain, primary screen, counter-screen for post-Golgi transport modulator project; 98,000 compounds, 5% hits; inhibition, % at 10 µM; efflux-deficient yeast background strain, growth absorbance A615, 16 h
* hit, by the source's call; . = no result given. Cut-off read from the data, not from the text of the source, unless noted: active = inhibition above about 30%; inactive = the rest.

SMILES | PostGolgi yeast | CYP2C19 act | CYP2C9 activ | CYP2C9 inhib | CYP2C19 inhib | PostGolgi ctrl
O=S(=O)(c1ccc(Cl)cc1)N1CCSC1c1ccco1 (configuration not stated) | -11.2 | 0 | 0.5 | 50.9* | 98.0* | -1.0
CC(C)(C)C(=O)/C(C#N)=c1\s/c(=C\c2ccncc2)c(=O)n1CCCN1CCOCC1 | . | 0.7 | 0.8 | 21.9 | 32.1 | .
CCOC(=O)/C(C#N)=C/c1cc2ccccc2nc1Cl | 8.8 | 0.8 | 0.8 | 21.3 | 19.1 | 12.4
COc1ccc(OC)c(S(=O)(=O)Nc2cccc(F)c2)c1 | -6.2 | 0.1 | 0.3 | 68.4* | 89.4* | 14.3
Cc1c(C(=O)NCc2ccc3c(c2)OCO3)sc2nc(-c3ccc(F)cc3)cn12 | -1.0 | 1.1 | 1 | -4.8 | -6.7 | 2.6
CCCSc1nnc(NC(=O)Nc2ccc(F)cc2)s1 | 3.7 | 0.9 | 0.7 | 29.0 | 14.7 | 20.2
CC(C)OC(=O)Cn1cnc2ccc(Br)cc2c1=O | -5.4 | 0.3 | 0.6 | 38.3 | 68.1* | 10.8
O=C(c1ccc(CS(=O)(=O)c2ccc(Br)cc2)o1)N1CCN(C2CCCCC2)CC1 | 2.2 | 1 | 0.2 | 77.7* | -4.3 | 2.1
O=C1c2ccccc2C(=O)c2c1oc(C(F)(F)F)c2C(=O)c1ccccc1 | 103.8* | 1.1 | 1.1 | -12.6 | -8.3 | 56.2*
COc1ccc(NC(=S)N2CCC(c3nc4ccccc4[nH]3)CC2)c(OC)c1 | -1.4 | 0.8 | 0.4 | 59.0* | 22.0 | 9.4
Cc1ccc(-c2cc(-c3ccc(C)o3)nc(N)c2C#N)cc1 | 9.4 | 0.9 | 0.7 | 27.7 | 10.4 | 8.4
CN(C)/C=N/c1ncc(C(=O)c2ccccc2)s1 | -7.7 | 0.9 | 1.2 | -15.6 | 13.3 | 9.2
CC1CCCCC1NS(=O)(=O)c1ccc(S(=O)(=O)N2CCCC2)cc1 (configuration not stated) | -0.3 | 0.2 | 0.2 | 79.4* | 79.3* | 21.1
Cc1cccc(NS(=O)(=O)c2ccc(Br)s2)n1 | 0.3 | 0.3 | 0.7 | 31.1 | 67.6* | 6.2
CC(=O)NC(Cc1ccc(F)cc1)C(=O)N1CCN(C(=O)NCc2ccccc2)CC1 (configuration not stated) | -4.2 | . | . | . | . | 0.2
O=C(O)COc1ccc(-c2nnn(Cc3ccccc3F)n2)cc1 | -8.3 | 1.2 | 1.1 | -7.3 | -19.2 | 12.1
COc1ccc(OCC(=O)Nc2ccc3c(c2)nc(CN2CCCC2)n3C)cc1 | -1.4 | 1 | 1.1 | -10.9 | -3.7 | 3.1
CC1(C)CCCN(C(=O)N2c3ccccc3Sc3ccccc32)C1 | -3.2 | 0.8 | 0.9 | 6.9 | 16.4 | 4.3
O=S(=O)(c1cccc2cccnc12)N(CCO)CCO | -10.4 | 1.2 | 1.4 | -36.3 | -17.1 | 1.0
Cc1onc(-c2c(Cl)cccc2Cl)c1C(=O)Nc1ccc2c(c1)OCO2 | 0.2 | 0.6 | 0.2 | 81.4* | 40.2 | -0.4
CCOC(=O)C(=Cc1ccc(-c2ccsc2C(=O)OC)o1)C(=O)OCC | -3.4 | 0.7 | 0.5 | 50.0* | 34.3 | 8.4
Cc1cccc(C)c1NC(=O)C(c1ccc(Cl)cc1Cl)N1CCCCC1 (configuration not stated) | 1.1 | 0.9 | 0.7 | 26.7 | 12.8 | 15.7
O=C(COc1ccc(Cl)cc1Cl)NC1CCSC1=O (configuration not stated) | 29.1 | 0 | 0.4 | 60.2* | 95.7* | 6.6
O=C(c1ccco1)N1CCN(S(=O)(=O)c2ccc(S(=O)(=O)NC3CCCCC3)cc2)CC1 | -3.0 | 0.9 | 0.6 | 44.6 | 11.1 | 13.2
COc1ccc(N(CC(=O)Nc2cccc(SC)c2)S(C)(=O)=O)cc1Cl | -6.2 | 0.4 | 0.9 | 13.0 | 59.0* | 0.8
SMILES | PostGolgi yeast | CYP2C19 act | CYP2C9 activ | CYP2C9 inhib | CYP2C19 inhib | PostGolgi ctrl
CCC(CC)C(=O)Nc1cccc(/C(C)=N/NC(=O)c2c(Br)cnn2C)c1 | -4.0 | 1 | 0.9 | 12.9 | -4.1 | -8.5
O=c1[nH]nc(CNc2ccc(O)cc2)c2ccccc12 | -2.8 | 0.9 | 0.6 | 40.0 | 5.8 | 8.8
CSc1ccc(-c2nc(CSCC(=O)NCCCN3CCOCC3)c(C)o2)cc1 | -0.2 | 0.4 | 0.7 | 29.0 | 55.6* | 1.2
CCn1c(COc2ccc(C)cc2)nnc1SCC(=O)C(C)(C)C | -9.6 | 0.5 | 0.5 | 51.1* | 49.7 | 21.0
CCOc1ccc(NC(=O)N2CCC(n3c(=O)[nH]c4ccccc43)CC2)cc1 | -0.3 | 0.7 | 0.3 | 65.6* | 28.3 | 0.2
O=C(COC(=O)[C@H](Cc1ccccc1)N1C(=O)c2ccccc2C1=O)Nc1ccc2c(c1)OCO2 | -5.2 | 0.2 | 0 | 98.6* | 81.1* | 6.0
CCOC(=O)CNC1CC(=O)N(c2cccc(Cl)c2)C1=O (configuration not stated) | 1.0 | 0.9 | 0.9 | 9.1 | 13.6 | 1.1
COC(=O)c1ccc(NC(=S)NCCc2cccc(C)c2)cc1 | -12.5 | 0.2 | 0.2 | 79.4* | 76.6* | 11.8
CC(=O)Nc1ccc(S(=O)(=O)N(C)S(=O)(=O)c2ccc(F)cc2)cc1 | 3.5 | 0.5 | 0.8 | 24.1 | 51.8* | 12.4
CCSc1nnc([C@H](C)NC(=O)OC(C)(C)C)o1 | -3.3 | 0.6 | 0.9 | 14.2 | 42.4 | -5.6
CN(CC(=O)Nc1ccc(Cl)cc1)S(=O)(=O)c1cccc2cccnc12 | 2.5 | 0.5 | 0.3 | 67.9* | 47.5 | 9.6
Clc1ccc(-c2nn3c(-c4ccccn4)nnc3s2)c(Cl)c1 | . | 0.7 | 0.7 | 28.6 | 34.8 | .
Cc1cc(C#N)c(C)n1-c1cc(S(=O)(=O)N2CCOCC2)ccc1N1CCCC1 | 2.6 | 0.7 | 0.3 | 73.3* | 33.3 | 27.3
Cc1cc(C)c(S(=O)(=O)Nc2cccc3nsnc23)c(C)c1 | -4.8 | 0.5 | 0.2 | 83.4* | 48.8 | 11.5
O=C(CCCCn1c(=O)c2ccccc2n(CC(=O)NC2CCCC2)c1=O)NC1CCCC1 | 13.8 | 0.8 | 0.4 | 62.4* | 18.1 | 4.3
Cc1nc2ccccc2c2c1C(=O)N(C1CCCCCCC1)C2=O | -1.6 | 0.9 | 0.9 | 14.8 | 11.9 | -6.9
CCOc1ccc(NC(=O)C2CCCN(S(=O)(=O)c3cccc4nsnc34)C2)cc1 (configuration not stated) | 13.6 | 1 | 1 | 4.0 | 0.3 | 6.7
COC(=O)NCc1ccc(S(=O)(=O)N2CCOCC2)cc1 | 11.6 | 1.1 | 1 | 3.1 | -6.8 | 3.5
